Source: the supplement of paper PMC10037445
The full ranking holds about 2,900 compounds; the median of “NF-kB SEAP reporter activity, fold change vs agonist alone” is about 0.99, and the highest 2% start at about 2.6. What follows is part of a selection rich in the highest values, with near analogues and random picks from the rest.

Key:
[1] = system: RAW-Dual; test: NF-kB SEAP reporter activity, fold change vs agonist alone; higher = enhanced NF-kB activity; details: library stock concentration (final ~1000-fold dilution): 10 mM, cytotoxicity flag (confluency mask): not cytotoxic
Procedure, shortened: (§1)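 RAW-Dual macrophages were seeded in DMEM at 50,000 cells/well in 384-well plates, given 50 nL of library stock by pin tool, and given a PRR agonist 1 h later. Plates were held at 37 °C, 5% CO2 for 20 hours, after which supernatant was read for IRF by QuantiLuc luminescence and for NF-κB by QuantiBlue absorbance at 620 nm. Reporter activity is expressed as fold change over wells that received agonist alone. A well was called cytotoxic when IncuCyte confluency fell below 70% of agonist controls in both mask sets.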

[2] = system: RAW-Dual; test: NF-kB SEAP reporter activity, fold change vs agonist alone; cytotoxicity flag (confluency mask): not cytotoxic; higher = enhanced NF-kB activity
Procedure, shortened: as §1

[3] = agonist: ODN 1826 (TLR9) 0.5 ug/mL
[4] = agonist: Pam2CSK4 (TLR2/6) 0.1 ug/mL
[5] = agonist: Pam3CSK4 (TLR2/1) 0.1 ug/mL

Compound | NF-kB SEAP reporter activity ([1]; agonist: Imiquimod (TLR7) […]) | NF-kB SEAP reporter activity ([1]; agonist: MPLA (TLR4) […]) | NF-kB SEAP reporter activity ([2]; agonist: LPS (TLR4) 0.1 ug/mL) | NF-kB SEAP reporter activity [2, 3] | NF-kB SEAP reporter activity [2, 4] | NF-kB SEAP reporter activity [2, 5]
Cn1ncc(Cl)c1-c1cc(C(=O)NC(CN)Cc2ccc(F)c(F)c2)oc1Cl (stereo unspecified) | 1.61 | 1.61 | – | – | – | –
Cn1ncc(Cl)c1-c1cc(C(=O)NC(CN)Cc2ccc(F)c(F)c2)oc1Cl (stereo unspecified) (library stock concentration (final ~1000-fold dilution): 10 mM) | – | – | 1.03 | 2.35 | 1.07 | 1.44
CCOC(=O)C(CCc1ccccc1)NC(C)C(=O)N1Cc2ccccc2CC1C(=O)O.Cl (stereo unspecified) (library stock concentration (final ~1000-fold dilution): 10 mM) | – | – | 0.94 | 1.07 | 1.26 | 1.05
CCOC(=O)C(CCc1ccccc1)NC(C)C(=O)N1Cc2ccccc2CC1C(=O)O.Cl (stereo unspecified) | 1.02 | 1.03 | – | – | – | –
CC(Nc1ncnc2[nH]cnc12)c1cc2cccc(Cl)c2c(=O)n1-c1ccccc1 (stereo unspecified) | 0.473 | 0.709 | – | – | – | –
CC(Nc1ncnc(N)c1C#N)c1cc2cccc(-c3ccc(=O)n(C)c3)c2c(=O)n1C(C)C (stereo unspecified) | 1.22 | 2.8 | – | – | – | –
CC(Nc1ncnc(N)c1C#N)c1cc2cccc(-c3ccc(=O)n(C)c3)c2c(=O)n1C(C)C (stereo unspecified) (library stock concentration (final ~1000-fold dilution): 10 mM) | – | – | 4.83 | 0.722 | 1.22 | 3.02
CC(NC(=O)c1c(N)nn2cccnc12)c1cc2cccc(C#Cc3cnn(C)c3)c2c(=O)n1-c1ccccc1 (stereo unspecified) | 1.18 | 1.44 | – | – | – | –
CC(Nc1ncnc2[nH]cnc12)c1cc2cccc(Cl)c2c(=O)n1-c1ccccc1 (stereo unspecified) (library stock concentration (final ~1000-fold dilution): 10 mM) | – | – | 0.744 | 0.653 | 0.665 | 0.549
CC(NC(=O)c1c(N)nn2cccnc12)c1cc2cccc(C#Cc3cnn(C)c3)c2c(=O)n1-c1ccccc1 (stereo unspecified) (library stock concentration (final ~1000-fold dilution): 10 mM) | – | – | 2.34 | 1.3 | 0.628 | 0.931
Cc1cccc(C)c1OCC(=O)NC(Cc1ccccc1)C(O)CC(Cc1ccccc1)NC(=O)C(C(C)C)N1CCCNC1=O (stereo unspecified) | 1.63 | 2.06 | – | – | – | –
Cc1cccc(C)c1OCC(=O)NC(Cc1ccccc1)C(O)CC(Cc1ccccc1)NC(=O)C(C(C)C)N1CCCNC1=O (stereo unspecified) (library stock concentration (final ~1000-fold dilution): 10 mM) | – | – | 1.37 | 2.09 | 0.396 | 1.03
